An excerpt weighted towards active compounds, which were near 5.2% of everything screened.
A3A deaminase – inhibitors of human APOBEC3A DNA deaminase. hit rate 0.41% among 330,000. inhibition, % at 20 µM. recombinant A3A, FAM/TAMRA ssDNA deamination fluorescence. P31941;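 active means at least 40% inhibition at 20 µM here, with at most 30% in a related deaminase screen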;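 further: plate controls were A3A with DMSO for no effect and wells lacking A3A enzyme for full effect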
Target sequence (P31941 whole entry, looked up): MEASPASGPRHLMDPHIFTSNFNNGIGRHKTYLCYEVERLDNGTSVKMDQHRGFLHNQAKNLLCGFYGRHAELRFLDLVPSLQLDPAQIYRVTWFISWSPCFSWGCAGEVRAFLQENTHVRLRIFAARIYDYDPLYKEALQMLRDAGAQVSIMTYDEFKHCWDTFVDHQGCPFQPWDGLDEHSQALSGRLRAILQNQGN
ALR H2O2 inh – inhibitors of human sulfhydryl oxidase ALR; P55789; hit rate 3.8% among 290,000; purified ALR, DTT oxidation, H2O2 HRP-luminol luminescence; AID 485317; inhibition, % (test concentration not listed);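 active means mean replicate inhibition above about 79%, with every replicate also reaching it, limit read from the data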
CendR NRP1 mod – alters CendR peptide binding to human NRP-1 | O14786 | FAM-RPARPAR peptide binding to NRP-1, fluorescence polarization | inhibition, % at 25 µM | hit rate 0.85% among 360,000 | AID 602438;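 active means inhibition or corrected inhibition above about 18%, plus a signal ratio from 0.5 to 1.5, limit read from the data, passing the limit was not always enough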
CR mimetic SO – caloric restriction mimetics inhibiting age-related superoxide in yeast. S. cerevisiae aged cells, superoxide DHE fluorescence; hits give low values. superoxide response (% of plate mean), % at 10 µM. hit rate 0.18% among 330,000;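 active means superoxide response under a set limit, about three screen SD below normal, cut at about 65% in these data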;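 further: yeast aged for seven days with compound at 30 °C before DHE staining; 100% = average MFI of all compound-treated wells on the plate with controls excluded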
M18AAP inhibitor – blocks P. falciparum M18 aspartyl aminopeptidase. recombinant PfM18AAP, H-Glu-NHMec fluorogenic cleavage. inhibition, % at 7.35 µM. hit rate 1.2% among 290,000;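 active means inhibition above the campaign mean inhibition over all tested compounds plus 3 SD, cut at about 28% in these data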;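 further: 0% = plate median of test compound wells and 100% = 2 mM ZnCl2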
APOBEC3G inh – APOBEC3G (human) deaminase inhibition | recombinant A3G, ssDNA deamination FAM/TAMRA fluorescence | inhibition, % at 20 µM | hit rate 0.28% among 330,000;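 active means inhibition of at least 40% at 20 µM, with no more than 30% in the related APOBEC3A deaminase screen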;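 further: plate controls were DMSO wells with A3G for no effect and wells lacking A3G enzyme for full effect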
Target sequence (Q9HC16 whole entry, looked up): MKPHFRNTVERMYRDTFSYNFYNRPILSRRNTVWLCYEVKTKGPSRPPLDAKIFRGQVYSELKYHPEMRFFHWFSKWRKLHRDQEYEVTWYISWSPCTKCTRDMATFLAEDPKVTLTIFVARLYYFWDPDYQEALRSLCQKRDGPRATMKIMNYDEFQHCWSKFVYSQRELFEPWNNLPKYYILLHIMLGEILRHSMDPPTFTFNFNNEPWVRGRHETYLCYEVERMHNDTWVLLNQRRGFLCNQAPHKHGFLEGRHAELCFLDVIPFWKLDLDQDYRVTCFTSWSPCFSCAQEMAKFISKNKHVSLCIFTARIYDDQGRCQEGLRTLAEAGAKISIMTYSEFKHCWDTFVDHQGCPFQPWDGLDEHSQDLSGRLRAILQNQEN
Active calls of the source: *; u = inconclusive; x = not tested or not shown.

SMILES | A3A deaminase | ALR H2O2 inh | CendR NRP1 mod | CR mimetic SO | M18AAP inhibitor | APOBEC3G inh
COc1ccccc1N1CCN(S(=O)(=O)c2cccs2)CC1 | -2 | 66 | 2 | 88 | 4 | -5
COc1cc(N)c(Cc2nccc3cc(OC)c(OC)cc23)cc1OC | -5 | 88* | 8 | 97 | 9 | -6
CCc1cc(-c2cnnn2CCc2c[nH]c3ccccc23)ccc1-c1cn(CC(C)C)nn1 | x | x | -8 | x | x | x
COc1cc2c(c(OC)c1OC)-c1c(cc(OC)c(OC)c1OC)C[C@](C)(O)[C@@H](C)C2 | -1 | -12 | 39* | 99 | x | -6
Cc1cc(NC(=O)CCC(=O)N(Cc2cccnc2)C(C(=O)NC(C)(C)C)c2ccccc2Cl)no1 (stereo not drawn) | 2 | -1 | 3 | 92 | 2 | -4
CN(C)CCOc1ccc(-c2c(-c3ccccc3)sc3ccccc23)cc1 | -5 | -11 | 6 | 104 | x | -8
CCc1cccc(NC(=O)CSC2=NS(=O)(=O)c3ccccc32)c1 | -1 | 99* | -35 | 68 | 0 | -26
COc1ccc(NC(=O)c2oc3ccccc3c2NC(=O)C2CCCO2)cc1OC (stereo not drawn) | 6 | -3 | 18 | 83 | 3 | -3
CSc1ccc(/C=N/NC(=O)CN2CCN(Cc3ccccc3Cl)CC2)cc1 | -1 | x | -6 | 100 | 3 | -6
C/C(=N\N(c1ccccc1)c1ccccc1)c1ccc(O)cc1 | -3 | 60 | 11 | 96 | -1 | -9
CC(=O)Nc1ccc(C(=O)CSc2nccc(=O)[nH]2)cc1 | 0 | 99* | 2 | 100 | -6 | -4
CC(C)(C)c1csc(NC(=O)CSc2nc3ccccc3c(=O)[nH]2)n1 | 11 | 94* | -1 | 91 | -3 | -3
COc1ccc(C(=O)CSc2nc(C)cc(=O)[nH]2)cc1 | -2 | u | 1 | 119 | 2 | -7
Cc1ccc(C(=O)Nc2nc3nc(-c4ccccc4)cc(=O)n3[nH]2)cc1 | 1 | 92* | -21 | 118 | -7 | -2
C[C@H](NC(=O)c1[nH]cnc1C(=O)Nc1ccccc1)c1ccccc1 | -4 | -5 | 26* | 128 | x | -10
COc1ccc(C)cc1NS(=O)(=O)c1ccc2c(c1)oc(=O)n2C | 3 | -4 | -4 | 93 | 1 | -10
COc1ccc(NC(=O)CSc2nc3ccccc3nc2N2CCCC2)cc1Cl | -3 | -3 | -4 | 90 | 8 | -2
Cc1ccccc1CSc1nnc(C)c(=O)[nH]1 | 0 | 91* | -13 | 98 | 4 | -6
COc1ccc(-c2nc(N)n(C(=O)c3ccccc3)n2)cc1 | -2 | x | 15 | x | -2 | -7
CCN(CC)c1ccc(/C=N/NC(=O)c2ccc(Br)o2)cc1 | 0 | 12 | -12 | 92 | 2 | -7
Cc1cc(C)cc(NC(=O)CSc2ncc(S(=O)(=O)c3ccccc3)c(=O)[nH]2)c1 | -1 | 99* | x | 96 | -1 | -8
Cc1ccc(NC(=O)CSc2n[nH]c(-c3ccco3)n2)cc1 | 4 | 3 | 1 | 79 | -13 | -5
Cc1cccc(CN2CCN([C@H]3CS(=O)(=O)N[C@@H]3COCc3ccccc3)CC2)c1 | x | x | 26* | x | x | x
O=C(CCN1C(=O)COc2ccccc21)N1CCCCC1 | 0 | -4 | 1 | 96 | 6 | -4
COc1ccccc1CC(=O)N1CCCc2cc(C)ccc21 | -6 | 0 | 7 | 98 | -3 | 22
SMILES | A3A deaminase | ALR H2O2 inh | CendR NRP1 mod | CR mimetic SO | M18AAP inhibitor | APOBEC3G inh
N#Cc1ccccc1OCC(=O)OCC(=O)N1CCCC1 | 0 | -1 | 19* | 88 | x | -1
Oc1c(Br)cc(Br)cc1CNc1cccc2cccnc12 | 6 | -104 | -3 | 101 | 33* | 1
CCOC(=O)C1CCN(C(=O)CN(c2ccc3c(c2)OCO3)S(C)(=O)=O)CC1 | -4 | 2 | -4 | 111 | 4 | -5
NNC(=S)Nc1cccc(-c2n[nH]c(=S)o2)c1 | -4 | 98* | -15 | 101 | 10 | -3
CCN(CC)CCCn1c2c(c(SCC(=O)Nc3ccc(F)c(F)c3)nc1=O)CCC2 | -1 | 98* | -6 | 86 | x | -6
S=c1[nH]nc(COc2ccccc2)n1/N=C/C=C/c1ccccc1 | -3 | 21 | 0 | 93 | 4 | -6
O=C(NNC(=S)NC(=O)c1ccccc1Cl)c1cccc([N+](=O)[O-])c1 | -3 | 97* | 10 | 122 | 12 | -3
CN(C(=O)COC(=O)Cc1c(Cl)cccc1Cl)C1CCS(=O)(=O)C1 (stereo not drawn) | -4 | -1 | 26* | 91 | x | -8
NS(=O)(=O)c1ccc(CCNS(=O)(=O)c2ccc(Cl)s2)cc1 | -2 | x | 16 | 109 | x | -6
Cc1ccc2c(c1)C(=O)C(=O)N2Cc1ccccc1 | -4 | -4 | 9 | 82 | x | -10
COc1ccccc1N1CCN(C(=O)CCSCc2ccccc2F)CC1 | -2 | 96* | 11 | 96 | 2 | -2
Cc1cc(Cl)cc2sc(NC(=O)C3CC3)nc12 | 1 | -2 | -7 | 115 | -2 | -1
CC(=NCCc1c(C)[nH]c2ccc(OC(F)(F)F)cc12)C1=C(O)CC(c2ccccc2)CC1=O (stereo not drawn) | 6 | 13 | -3 | 65* | -2 | 5
NC(=O)CN1C(=O)C2C3C=CC(C3)C2C1=O (stereo not drawn) | 0 | -8 | 7 | 93 | -1 | -1
CC(C)c1ccc(NC2CCCN(C(=O)CCN3CCOCC3)C2)cc1 (stereo not drawn) | -3 | 55 | -6 | 92 | -2 | -4
Cc1nn(-c2ccccc2)c2[nH]c(=O)c(CNCc3ccc4c(c3)OCO4)cc12 | -1 | 7 | 3 | 97 | -5 | -3
Cn1cccc1C(=O)NC(=O)COC(=O)CC12CC3CC(CC(Br)(C3)C1)C2 | 6 | x | -7 | 79 | -1 | 0
COc1ccc(C(=O)COC(=O)CSCc2c(C)noc2C)cc1OC | -5 | 98* | 2 | 117 | -4 | -9
Cc1ccc(-n2nnnc2SCC(=O)Nc2cccc(NC(=O)c3ccco3)c2)cc1C | -3 | 8 | -7 | 104 | 3 | -3
COc1ccc(OC)c(NC(=O)CSc2nc(O)cc(=O)n2CC(C)C)c1 | -5 | -6 | -14 | 102 | x | -3
CCc1nc(Nc2cc(OC)ccc2OC)c2oc3ccccc3c2n1 | 0 | 9 | 25* | 106 | -5 | -7
COc1ccccc1C(=O)Nc1ccc2nc(SCC(=O)N(C)C)sc2c1 | 1 | 100* | -2 | 93 | 1 | 4
Cc1cccc(C(CC(=O)NCCc2ccccc2)c2ccccc2)c1O (stereo not drawn) | -10 | 14 | 21* | 111 | 6 | -3
O/N=C(\Cc1cscn1)c1ccc(O)cc1O | -3 | 82* | -16 | 79 | -2 | -4
O=C(COc1ccc(F)c(Cl)c1)N1CCN(c2ccccn2)CC1 | 1 | -3 | 12 | 100 | -2 | -4
Cc1cc2cc3c(=O)[nH]c(=O)nc-3n(CC(O)C(O)C(O)CO)c2cc1C (stereo not drawn) | x | x | 25* | x | x | x
CC1CCCCC1NC(=O)Cn1ncc2ccccc21 (stereo not drawn) | 1 | 97* | -7 | 89 | 3 | -4
CN(C(=O)c1cc(Cl)c2c(c1)OCCO2)c1c(N)n(Cc2ccccc2)c(=O)[nH]c1=O | -1 | x | 2 | x | x | -10

Compound activity as filed in PubChem.
